# The list is not random: actives were taken first. Their share in the collection is about 4.1%.
# tim23-1 inh – tim23-1 yeast growth inhibition; 330,000 compounds, 1.3% hits; inhibition, % at 20 µM; S. cerevisiae tim23-1 growth, BacTiter-Glo luminescence, 24 h;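 active = growth inhibition of the mutant yeast at or above 50%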;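 note: temperature-sensitive mutant grown at 25 °C; plate controls were DMSO-treated mutant yeast for no effect and medium wells lacking yeast for full effect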
# NALP1 inh – NALP1 inhibition; AID 2071; 280,000 compounds, 0.61% hits; S. cerevisiae NALP1/ASC/caspase-1 growth, X-gal OD620, 72 h; inhibition, % at 10 µM; in the data active = inhibition mostly above about 24%, no sharp cut-off; inactive = mostly below about 32%
# TIM10 inh – growth inhibitors of TIM10 yeast strain; S. cerevisiae TIM10 strain growth, BacTiter-Glo luminescence, 24 h; inhibition, % at 10 µM; 330,000 compounds, 1.4% hits; AID 463195;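 active = inhibition of 40% or more at the single tested concentration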;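 note: wild-type TIM10 isogenic control strain grown at permissive 25 °C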
# NLRP3 yeast inh – NALP3 inhibition in yeast. inhibition, % at 10 µM. 330,000 compounds, 0.39% hits. Yeast reconstituted NLRP3/ASC/caspase-1, beta-gal luminescence, 24 h;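 active = inhibition of 50% or more; inactive = inhibition below 50%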;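 note: plate controls were induced DMSO wells for no effect and uninduced yeast grown without galactose for full effect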
# tim10-1 inh – tim10-1 yeast growth inhibition; S. cerevisiae tim10-1 ts strain growth, BacTiter-Glo, 24 h; 330,000 compounds, 2.2% hits; AID 463190; inhibition, % at 20 µM;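 active = inhibition of at least 40%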;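 note: mutant grown at 25 °C; 0% = DMSO wells with yeast and 100% = wells holding no yeast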
# tim10-1 conf – tim10-1 yeast growth inhibition, confirmed. shares compounds with tim10-1 inh. S. cerevisiae tim10-1 ts strain growth, BacTiter-Glo, 24 h. inhibition, % at 20 µM. 7,400 compounds, 56% hits;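 active = inhibition of yeast growth at or above a set limit in either of two repeat tests at 20 µM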;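 note: tim10-1 mutant grown at permissive 25 °C to find synthetic lethal compounds; 0% = DMSO yeast wells and 100% = medium wells without yeast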
# * hit, by the source's call; . = no result shown.
SMILES,tim23-1 inh,NALP1 inh,TIM10 inh,NLRP3 yeast inh,tim10-1 inh,tim10-1 conf
CCCCNc1ncnc2c1cnn2Cc1ccc(Cl)cc1,23.0,17.3,8.6,36.7,40.0*,11.2
Nc1nc(-c2ccc(Br)cc2)cs1,44.2,34.2,32.1,31.0,55.8*,46.4*
CC(/C=N/NC(=O)c1cc(-c2cccn2C)n[nH]1)=C\c1ccccc1,38.2,-29.2,0.8,-3.7,3.2,.
O=c1onc(-c2cccnc2)n1-c1ccccc1F,10.9,2.9,13.1,1.4,10.4,.
C=CCn1c(CCn2c3ccccc3c3ccccc32)n[nH]c1=S,29.1,1.3,33.1,11.8,43.4*,36.5*
Cc1onc(-c2ccccc2)c1CNS(=O)(=O)c1cccc(Br)c1,28.6,16.5,27.9,8.7,23.9,.
Clc1ccc(-c2csc(=Nc3cccnc3)n2CCCn2ccnc2)cc1Cl,20.3,-6.7,31.7,15.4,27.1,.
O=C(CNS(=O)(=O)c1c(Cl)cccc1Cl)OCc1csc(-c2ccccc2)n1,47.3,30.4,14.0,-2.2,46.8*,31.8*
Cc1ccccc1NC(=S)NCCSc1ccc(Cl)cc1,29.5,0.5,24.5,22.9,46.6*,26.2
CC(C)c1ccc(NC(=O)Nc2cc3sccc3n2C)cc1,27.5,36.0,17.7,24.9,42.2*,11.3
CNC(=O)c1c(NC(=O)c2ccco2)sc2c1CCC2,44.9,25.3,18.5,26.7,41.2*,16.6
Cc1[nH]c(=O)[nH]c(=O)c1/C=N/NC(=O)[C@H](C)N,1.0,-1.1,-7.0,-22.0,-16.6,.
O=C(CNC(=O)c1nc[nH]c1C(=O)N1CCN(c2ccccc2)CC1)OCc1ccccc1,25.3,1.8,9.6,-3.6,11.5,.
Cc1ccc(/C=C/C(=O)c2c(C)cc(C)[nH]c2=O)cc1,26.7,-3.7,30.9,3.0,42.9*,38.5*
CCNC(=S)N/N=C/c1cn(Cc2ccccc2F)c2ccccc12,18.0,15.5,30.5,17.1,13.6,.
CCc1ccc(-c2cc(C)no2)cc1S(=O)(=O)NCc1ccccc1OC,30.2,12.1,-4.9,7.5,40.6*,6.7
Cc1ccc(Cl)c(OC(=O)C2CSC3(C)CCC(=O)N23)c1 (stereo not given),39.5,.,26.7,3.4,40.1*,26.9
Cc1ccc(N/C(N)=N/c2nc(C)cc(N3CCCCC3)n2)c(C)c1,0.2,7.8,-9.7,2.4,2.2,.
S=C(NCCc1ccc(Cl)cc1)NC1CCCC1,20.7,-27.9,9.1,36.3,43.1*,12.7
O=C(Nc1ccc(Oc2cccnc2)cc1)C1CCN(Cc2cc(Cl)ccc2O)CC1,12.8,20.9,7.5,22.5,49.2*,-3.7
Cc1ccc(C(O)P(=O)(OCCC(C)C)c2ccc(N(C)C)cc2)cc1 (stereo not given),33.6,-2.1,18.4,-9.5,41.1*,18.6
COc1ccc(C(=O)N/N=C/c2ccc(OC)c(COc3ccc(F)cc3)c2)cc1,21.5,18.3,8.8,20.2,18.0,.
COc1ccc(-c2onc(C)c2C)cc1S(=O)(=O)NCCc1ccco1,36.9,-2.6,-14.3,25.0,43.1*,2.4
COCCn1c(N)c(C(=O)OCc2ccccc2)c2nc3ccccc3nc21,41.1,6.9,30.0,15.4,42.7*,26.7
COc1ccc(N2CCN(C(=O)c3ccc(C)cc3)CC2)c([N+](=O)[O-])c1,29.1,42.9,13.7,4.7,6.3,.
SMILES,tim23-1 inh,NALP1 inh,TIM10 inh,NLRP3 yeast inh,tim10-1 inh,tim10-1 conf
CCn1c(=O)c(C(=O)NNC(=O)c2cccc(Cl)c2)c(O)c2ccccc21,11.4,-18.1,3.9,15.6,46.1*,51.4*
O=S(=O)(c1ccc2[nH]ccc2c1)N1CCCCCC1,38.8,-5.2,17.6,-25.0,43.9*,6.1
COc1ccc(OC)c(NC(=O)Nc2ccc3c(c2)OCO3)c1,36.5,14.1,2.3,16.9,40.0*,27.3
CSc1cccc(N2CC(C(=O)Nc3ccccc3N3CCCC3)CC2=O)c1 (stereo not given),19.9,.,1.6,15.0,11.1,.
O=C1c2ccccc2C(=O)N1c1cccc(-c2nc3ccccc3o2)c1,-1.2,3.3,17.6,9.0,3.8,.
Cc1cccc(-n2ccnc2SCC(=O)c2c(N)n(C3CC3)c(=O)[nH]c2=O)c1C,-8.5,.,-0.4,-6.7,-18.5,.
Cc1ccc(C(=O)N/N=C/c2ccc([N+](=O)[O-])s2)cc1,28.3,9.9,25.4,16.3,20.7,.
COc1ccc(-c2csc(CCn3nc(C)cc3C)n2)cc1,26.8,6.0,24.8,3.9,40.7*,34.9*
COc1cc(-c2nc(-c3cccc(C(F)(F)F)c3)no2)cc(OC)c1OC,10.3,.,35.3,-8.2,41.3*,31.3*
O=C(Nc1cccc(C(F)(F)F)c1)N(Cc1ccc(Cl)cc1)CC(O)C(F)(F)F (stereo not given),43.6,11.9,18.1,5.8,46.5*,26.1
S=c1[nH]c(-c2ccccc2)cn1/N=C/c1ccccc1Br,24.9,2.7,15.3,19.2,41.9*,11.2
C=C1CCC[C@]2(C)C[C@H]3OC(=O)C(CN4CCCCC4CO)[C@H]3CC12 (stereo not given in full),45.7,-33.4,26.0,-80.7,48.4*,37.5*
CCOC(=O)c1ccc(N2C(=O)C=CC2=O)cc1,22.9,108.2*,13.8,19.7,81.9*,91.8*
CCOc1ccccc1N1CCN(CC(=O)Nc2ccnn2C2CCCC2)CC1,3.2,.,15.3,7.9,7.2,.
Cc1cc(-c2[nH]nc3c2C(c2ccsc2)C(C#N)=C(N)O3)c(C)s1 (stereo not given),42.6,0.5,31.7,20.8,46.8*,44.3*
COc1ccc(-c2cc(C(=O)N3CCN(c4ncccn4)CC3)c3ccccc3n2)cc1OC,29.2,.,18.7,16.8,17.2,.
CSCc1ccc(C(=O)Nc2cccc(C)c2C)cc1,18.5,19.7,0.3,9.2,18.1,.
O=C(Nc1cccc(O)c1)c1ccc(NC(=O)c2cccs2)cc1,17.7,9.8,13.8,-9.1,8.5,.
O=C(COC(=O)C1CCN(c2ccc(C(F)(F)F)cn2)CC1)Nc1ccc(Cl)cn1,28.1,0.2,26.4,19.3,14.5,.
Cc1ccccc1-c1n[nH]c(=S)n1Cc1ccccc1,5.3,-17.8,25.8,1.7,40.1*,16.4
Cc1cccc(/C=C2\Sc3ccc(C(=O)N4CCOCC4)cc3N(C)C2=O)c1,9.6,6.6,-1.6,19.5,17.3,.
Cc1ccc2[nH]c(O)c(N=NC(=O)CCc3ccccc3)c2c1Br,16.6,16.7,14.4,10.8,16.6,.
CC(C)c1ccc(NC(=O)N2CCN(S(=O)(=O)c3ccccc3)CC2)cc1,21.9,1.1,5.2,18.3,41.3*,14.6
O=C(Nc1cc([N+](=O)[O-])ccc1C(=O)NCCN1CCOCC1)c1ccccc1,-9.5,6.6,-2.9,9.4,-6.3,.
COc1ccc(C(c2c(C)[nH]n(C(N)=S)c2=O)C(C#N)C#N)cc1 (stereo not given),47.4,-1.9,17.7,18.3,44.1*,24.0
